Compound activity deposited in PubChem BioAssay by National Center for Advancing Translational Sciences (NCATS).
Hits are enriched below; roughly 11% of the tested compounds scored in any of these assays.
HPGD inh – inhibitors of human 15-hydroxyprostaglandin dehydrogenase (HPGD). P15428. purified HPGD, NADH fluorescence kinetic, PGE2 substrate. Potency, µM, usual class: inhibitors. 4.3% of 150,000 active. AID 894
Target sequence (P15428 whole entry, looked up): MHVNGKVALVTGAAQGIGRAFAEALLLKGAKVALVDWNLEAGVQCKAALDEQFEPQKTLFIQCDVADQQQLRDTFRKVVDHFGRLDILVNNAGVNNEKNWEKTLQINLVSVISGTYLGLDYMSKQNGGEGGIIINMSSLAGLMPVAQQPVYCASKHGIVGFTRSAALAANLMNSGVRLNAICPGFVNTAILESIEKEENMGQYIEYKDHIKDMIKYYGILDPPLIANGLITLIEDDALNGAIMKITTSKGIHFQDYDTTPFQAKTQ
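NADH formation kinetics: reaction with 30 uM PGE2 and 1 mM NAD+ (final), 20 nM enzyme, Tris-HCl pH 8 with Tween 20, after 15 min compound preincubation at room temperature. Fluorescence change, last versus first of five reads.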
PNC inhibitor – perinucleolar compartment assembly inhibition; PC3M PTB-GFP, PNC prevalence imaging, 16 h; stronger effect = lower value; activity change (PNC), negative = inhibition, % at 10 µM; 3.1% of 140,000 active; AID 2417;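 active means readout at or below -70, meaning at least 70% loss of cells showing the perinucleolar compartment, a nuclear body marking cancer cells; inconclusive means readout between -30 and a set limit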
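Compounds are pinned in duplicate onto adhered PC3M cells stably expressing GFP-tagged PTB and incubated 16 h at 37 C. Cells are then fixed, nuclei stained with Hoechst, and PNC-positive cells counted.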
12-hLO inh – 12-hLO (ALOX12) enzyme inhibition | P18054 | purified 12-hLO, xylenol orange hydroperoxide absorbance | Potency, µM (doses to about 57.1 µM), most hits filed as inhibitors | 0.12% of 150,000 active | AID 1452; active means well fitted curve in the direction sought with a large enough effect; inconclusive means small, poorly fitted or top-dose-only effect, or another doubt; inactive means no such curve, though single readings can be large; an effect the other way counts as inactive or inconclusive; further: nearly all actives have a fitted effect of over 55% in size
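Lipoxygenase turnover measured by absorbance at 573 and 405 nm after Fe-XO development. Human 12hLO 150 nM, arachidonate 40 uM, pH 7.0 Hepes buffer with detergent; 15 min compound preincubation, 30 min reaction.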
ALDH1A1 block – inhibitors of human aldehyde dehydrogenase 1A1; P00352; Purified ALDH1A1, NADH fluorescence, propionaldehyde substrate; Potency, µM (series often up to 75.3 µM), most hits filed as inhibitors; 7.3% of 220,000 active
Target sequence (P00352 whole entry, looked up): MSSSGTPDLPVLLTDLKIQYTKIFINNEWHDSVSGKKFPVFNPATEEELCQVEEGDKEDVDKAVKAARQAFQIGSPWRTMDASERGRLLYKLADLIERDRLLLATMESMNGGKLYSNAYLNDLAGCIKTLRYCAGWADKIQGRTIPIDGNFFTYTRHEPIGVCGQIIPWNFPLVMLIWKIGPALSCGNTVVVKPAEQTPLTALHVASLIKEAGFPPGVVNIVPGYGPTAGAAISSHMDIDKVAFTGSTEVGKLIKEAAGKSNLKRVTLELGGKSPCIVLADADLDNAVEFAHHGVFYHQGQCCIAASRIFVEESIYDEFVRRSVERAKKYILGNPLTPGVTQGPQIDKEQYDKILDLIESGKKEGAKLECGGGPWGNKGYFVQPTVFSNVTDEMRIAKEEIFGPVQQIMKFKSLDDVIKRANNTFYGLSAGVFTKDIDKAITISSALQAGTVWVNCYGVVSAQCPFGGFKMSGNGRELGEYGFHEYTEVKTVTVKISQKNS
IMPase inh – membrane-permeable compound that blocks inositol monophosphatase. P97697. CHO-M1 cells, IP1 accumulation, HTRF TR-FRET ratio. inhibition (IP1 accumulation), % at 46.1 µM. 120,000 tested, under 10 active; active means well fitted curve in the direction sought with a large enough effect in the signal ratio, not every such curve was filed as active; inconclusive means small, poorly fitted or top-dose-only effect, or a change in a side signal; inactive means no such curve, though single readings can be large or run the other way; the % refers to the signal ratio;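 further: cells stimulated with carbachol in lithium chloride buffer; higher means more IMPase inhibition seen as more IP1 and lower FRET ratio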
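Elevated IP1 in lysates lowers TR-FRET signal (665/620 ratio and 620 channel reported). Cells were CHO-M1, given carbachol (50 uM as added) plus 50mM LiCl, pH 7.4, 30 min, 37C; compounds titrated up to 46 uM; AC50 by Hill equation.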
IMPase Li inh – cell-permeable IMPase inhibitors with lithium potentiation; CHO-M1 cells, IP1 TR-FRET (IP-One), carbachol + lithium; Potency, µM (highest dose often 59.4 µM), hits mostly inhibitors; 0.35% of 210,000 active; active means well fitted curve in the direction sought with a large enough effect; inconclusive means small, poorly fitted or top-dose-only effect, or another doubt; inactive means no such curve, though single readings can be large; an effect the other way counts as inactive or inconclusive;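 further: IP1 builds up when IMPase is blocked and the TR-FRET signal falls; nearly all actives have a fitted effect of over 50% in size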
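CHO-M1, 2000 cells/well, 16–30 h culture; cpd + low Li+, 30 min 37C; lysis with d2-IP1/Eu-anti-IP1 Ab, 10 min RT; TR-FRET 665/620 ratio and 620 channel; AC50 via Hill.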
Hits are given with their value; . = inactive; ? = inconclusive; / = no result given; [ ] = another dose, or the depositor's remark. Unless noted, the call rests on the fitted dose curve; in most records, active means well fitted inhibition curve with a large enough effect (not every such curve was filed as active); inconclusive means small, poorly fitted or top-dose-only effect, or another doubt; inactive means no such curve, though single readings can be large or run the other way.

SMILES	HPGD inh	PNC inhibitor	12-hLO inh	ALDH1A1 block	IMPase inh	IMPase Li inh
COc1ccc(CCNC(=O)Cn2c(=O)n(-c3cc(F)ccc3F)c(=O)c3sccc32)cc1OC	/	/	/	1µM	/	.
COc1ccc(C2C(C(=O)NCC3CCCO3)CCC(=O)N2c2ccc3c(c2)OCO3)cc1 (stereo unspecified)	.	.	.	14.1µM	.	.
Cc1ccc(NC(=O)Cn2ccsc2=N)c([N+](=O)[O-])c1	/	/	/	7.08µM	/	.
O=C(c1cc([N+](=O)[O-])ccc1N1CCCCC1)N1CCCCC1	?	.	.	20µM	.	.
O=C(Nc1nnc(SCc2ccccc2)s1)c1cc2c(s1)CCCC2	?	.	.	.	.	.
CN(CC(=O)Nc1ccc(F)c(F)c1F)c1cnccn1	.	-100.0	.	.	.	.
CCC(=O)OCC(=O)C1(OC(=O)CC)C(C)CC2C3CCC4=CC(=O)C=CC4(C)C3(Cl)C(O)CC21C (stereo unspecified)	.	/	.	.	/	.
CCC(=O)OCC(=O)C1(OC(=O)CC)C(C)CC2C3C(Cl)CC4=CC(=O)C=C[C@@]4(C)C3C(O)C[C@@]21C (stereo partly specified)	.	/	.	?	/	.
O=C(c1ccc2ccccc2c1)C1CCCN(S(=O)(=O)c2cccnc2)C1 (stereo unspecified)	/	/	/	25.1µM	/	.
Cc1ccc(S(=O)(=O)CCc2nnc(N)s2)cc1C	.	.	.	.	.	.
COc1ccc(OC)c(-n2c(CNC3CCN(Cc4ccccc4)CC3)nc3ccccc3c2=O)c1	.	.	.	.	.	.
C/C(=N/OC(=O)c1c(-c2ccccc2Cl)noc1C)c1cnccn1	/	/	/	?	/	.
CCOc1ccc(OCC)c(NC(=O)C2CCN(S(=O)(=O)c3ccc(Br)s3)CC2)c1	/	/	/	/	.	/
Cc1nn(-c2ccccc2)c2sc(C(=O)N3CCCCC3)cc12	4µM	.	.	1.8µM	.	.
O=C(CSc1nnc(CNc2ccccc2)o1)N1CCCc2ccccc21	.	?	.	8.91µM	.	.
CCOC(=O)C1CCc2sc(N)c(C#N)c21 (stereo unspecified)	.	-135	.	?	.	.
O=C(c1cn(-c2ccccc2)nc1-c1cccs1)N1CCN(c2ccccc2)CC1	.	-83	.	?	.	.
CC(C)Nc1nnc(SCc2cc(=O)n3ccsc3n2)s1	/	/	/	?	/	.
CC(=O)c1cc2c(cc1NC(=O)CCn1cccc1)OCO2	.	.	.	31.6µM	.	.
CN(C)S(=O)(=O)c1ccc(=S)[nH]c1	/	/	/	1µM	/	.
COC(=O)CC1C(=O)NCCN1C(=S)Nc1ccccc1 (stereo unspecified)	.	.	.	.	/	.
Cc1ccc(S(=O)(=O)NC(C)(C)CSc2ncccn2)cc1	/	/	/	18µM	/	.
CCOC(=O)CC1C(=O)NCCN1C(=S)Nc1ccccc1 (stereo unspecified)	.	-91.0	.	?	/	.
CCn1c(SCC(=O)Nc2cc(C)ccc2F)nnc1-c1ccccc1O	/	/	/	/	.	/
CN(C)c1ccc(/C=[N+](\[O-])C(C)(C)/C=N/O)cc1	.	.	.	22.4µM	.	.
SMILES	HPGD inh	PNC inhibitor	12-hLO inh	ALDH1A1 block	IMPase inh	IMPase Li inh
COc1cc(-c2nc(=S)[nH][nH]2)cc(OC)c1OC	/	/	/	?	/	.
COC(=O)COc1cccc(NC(=O)c2cccs2)c1	.	-118.1	.	.	.	.
CCN(CC)C(=O)c1ccc2nc(-c3ccccc3)c(-c3ccccc3)nc2c1	?	?	.	?	.	.
c1ccc(CCNc2ncnc3c2cnn3-c2ccccc2)cc1	16µM	.	.	?	.	.
COCCCNC(=O)c1ccc(Cn2c(=O)c3ccccc3n(CC(N)=O)c2=O)cc1	/	/	/	/	.	/
Cc1ccc(OC(=O)C23CC4CC(CC(C4)C2)C3)c(C)n1	.	.	.	.	/	.
CC1(C)Oc2ccc(C#N)cc2[C@H](N2CCCC2=O)[C@H]1O	.	/	.	.	.	.
CC/C(=N/Nc1ccc(Cl)cc1)c1cnnc(SC)n1	.	.	.	10µM	/	.
CCCSc1cc(NCCOC(C)=O)c([N+](=O)[O-])c2nonc12	.	.	.	.	.	.
O=c1[nH]nc(Cc2ccccc2)c2ccccc12	.	.	.	.	.	.
NC1=NC(=O)C2(COC(c3cccnc3)OC2)S1 (stereo unspecified)	/	/	/	.	/	.
CSc1ccc(C2c3c(oc4ccc(F)cc4c3=O)C(=O)N2c2ccc(C)cn2)cc1 (stereo unspecified)	/	/	/	/	.	/
CCCCN(C)C(=O)c1sc2ncn(CC)c(=O)c2c1C	16µM	.	.	.	.	.
CC1=C(C(=O)OCc2ccc(C)cc2)C(c2cccc(F)c2F)CC(=O)N1 (stereo unspecified)	/	/	/	/	.	/
Cc1ccc(COc2ccc3oc(-c4ccccc4)c(C(=O)O)c3c2)cc1	/	/	/	/	.	/
Cc1ccccc1CN1CCN(CC2CC3C=CC2C3)CC1 (stereo unspecified)	.	.	.	.	.	.
N#Cc1cc(-c2cccc(Cl)c2)c[nH]c1=O	.	-92	.	.	.[1.84 µM]	.
CN1CC(c2ccccn2)C2(SC(=S)N(Cc3ccccc3)C2=O)C12C(=O)Nc1ccccc12 (stereo unspecified)	.	.	.	25µM	.	.
COc1ccc(Oc2ncc3nc(-c4cc(F)cc(F)c4)c(=O)n(C)c3n2)cc1	?	/	.	?	/	.
c1ccc(CSc2ccc(-c3ccco3)nn2)cc1	.	.	.	40µM	.	.
CCN(CC)C(=O)c1ccc(C)c(Br)c1	18µM	.	.	.	.	.
COc1ccc(/C(O)=C2\C(=O)C(=O)N(CCN3CCOCC3)C2c2ccccc2OC)cc1 (stereo unspecified)	.	?	.	.	.	.
Cc1ccccc1Nc1oc(-c2ccccc2)nc1-c1ccccc1F	.	/	.	.	/	.
O=C(Cc1ccccc1)Nc1ccccc1C(=O)Nc1ccccc1	?	-120.2	.	.	/	.
CC(C)[C@H](NC(=O)Nc1cccc(Br)c1)C(=O)O	.	-91	.	.	/	.
SMILES	HPGD inh	PNC inhibitor	12-hLO inh	ALDH1A1 block	IMPase inh	IMPase Li inh
Cc1ccc(N2C(=O)CC(Sc3nc4ccccc4o3)C2=O)cc1Cl (stereo unspecified)	?	.	.	1.4µM	.	.
COc1ccc(-n2c(C)cc(/C=C3\SC(=S)N(Cc4ccco4)C3=O)c2C)cc1	.	.	.	0.631µM	/	.
Cc1cnc(CNc2ncnc3ccc(-c4cccc(NS(C)(=O)=O)c4)cc23)cn1	/	/	/	.	/	.
COC(=O)c1ccc(CSc2nc(N3CCOCC3)c3c(c2C#N)CC(C)(C)OC3)o1	.	?	.	1.26µM	.	?
CCn1c([N+](=O)[O-])nc2c1c(=O)[nH]c(=O)n2C	/	/	/	15.8µM	/	.
Cc1ccc(Cn2nnc3c(=O)[nH]c(C4CCN(C(=O)c5cccs5)CC4)nc32)cc1	14.1µM	.	.	.	.	.
Cc1ccc(S(=O)(=O)C2(C(=O)NC3CCCC3)CC2)cc1	.	.	.	?	.	.
